The record followed here is PubChem BioAssay (NCATS).

In experiment [1] the target is Lysosomal acid glucosylceramidase (Homo sapiens) (UniProt P04062). Description: Glucocerebrosidase-p2 (AID 348; in the data active = potency below about 10 µM; note: potency is the fitted concentration of half-maximal effect). The conditions noted are these: purified GBA, blue fluorogenic substrate, 40 min. The procedure, abridged:
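Compounds titrated from 0.6 nM upwards against 0.2 nM enzyme in pH 5.9 citric acid/KH2PO4, taurocholate, tween-20; blue fluorogenic substrate 80 uM, 40 min room temperature, stopped and read Ex 365/Em 440 for AC50.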

Experiment [2] in a line: AP1 Signaling Pathway (AID 357; active = well fitted curve in either direction with a large enough effect, not every such curve was filed as active; note: % is set by controls: 0 for no effect and ±100 for the full control effect). The conditions noted are these: ME-180 AP-1-bla reporter, EGF-induced, beta-lactamase ratio, 5 h; at 7.69 µM (top of the series) unless noted. In outline: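 Read-out was the 460nm/530nm emission ratio (excitation 405nm) after CCF4 loading for 2.5 hours at room temperature. Cells carried an AP-1-driven beta-lactamase reporter, were stimulated with EC50 EGF plus compound for 5 hours, and AC50 values came from titrations.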

For experiment [3], the target named is Cytochrome P450 1A2 (Homo sapiens) (UniProt P05177). The experiment in a line: p450-cyp1a2 (AID 410; calls by dose curve; note: potency is the fitted concentration of half-maximal effect). To be noted: recombinant CYP1A2, luciferin-ME demethylation, luminescence; series mostly up to 57 µM. In outline: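 Inhibition was calculated relative to 57 uM furafylline (full inhibition). The reaction used human CYP1A2 at 20nM with Luciferin-ME at its Km, 100uM, driven by an NADPH-regenerating system for 60 min at room temperature.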

Experiment [4] is described as follows: NFAT Signaling Pathway (AID 444; active = well fitted curve in either direction with a large enough effect, not every such curve was filed as active;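 note: carbachol stimulus at about its EC50 of 1 µM final; % is set by controls: 0 for no effect and ±100 for the full control effect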). The conditions noted are these: Jurkat NFAT-bla M1, carbachol, beta-lactamase ratio, 5 h; at 7.69 µM (top of the series) unless noted. In outline:
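Jurkat cells carrying an NFAT-driven β-lactamase reporter and co-transfected muscarinic M1 receptor were treated with compound plus carbachol (1 uM final, an EC50 level) for 5 h at 37 °C. CCF4 loading followed for 1 h at RT; 460/530 nm ratio gave %activity.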

A short description of experiment [5]: Stat Signaling Pathway (AID 446; active = well fitted curve in either direction with a large enough effect, not every such curve was filed as active;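 note: ME-180 cervical cancer cells given 40 pM IL-6 alongside compound; SIE-controlled beta-lactamase reporter measured as 460/530 nm FRET emission ratio; % is set by controls: 0 for no effect and ±100 for the full control effect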). The conditions noted are these: ME-180 SIE beta-lactamase reporter, IL-6 stimulated, 5 h; at 7.69 µM (top of the series) unless noted. The procedure, abridged: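 ME-180 cells carrying a SIE-driven beta-lactamase reporter are stimulated with 40 pM IL-6 for 5 h at 37C in the presence of compound. The 460/530 nm FRET substrate ratio is read after 2.5 h at RT. Data are normalised to 300 pM IL-6 and to 125 nM JAK inhibitor controls.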

For experiment [6], the target named is Glucocorticoid receptor (Homo sapiens) (UniProt P04150). Description: GR-GFP Redistribution (AID 450;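 active = compounds whose dose series gives a full or clear partial fitted curve of increased nuclear translocation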; note: potency is the fitted concentration of half-maximal effect). To be noted: U2OS GR-GFP nuclear translocation, laser cytometry, 2 h.
Experiment [7] shares this target. The experiment in a line: GR-EFC Redistribution (AID 451; calls by dose curve; note: potency is the fitted concentration of half-maximal effect). The conditions noted are these: CHO-K1 GR-EFC translocation, beta-gal luminescence, 2 h. In outline: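 CHO-K1 cells stably expressing nuclear-localized β-gal enzyme acceptor and GR fused C-terminally to the enzyme donor fragment; ligand-driven nuclear translocation restores β-gal by complementation. Compounds titrated up to 46 uM final, 2 h at 37 °C; luminescence read.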

Experiment [8] deals with Mitogen-activated protein kinase 10 (Mus musculus) (UniProt Q61831). The experiment in a line: JNK3 AlphaScreen Assay (AID 530; active = well fitted curve in either direction with a large enough effect, not every such curve was filed as active;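 note: kinase came from lysate of stimulated human HepG2 cells; signal reports phosphorylation of biotinylated GST-cJun 1-79 at Ser73 with 10 µM ATP; % is set by controls: 0 for no effect and ±100 for the full control effect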). To be noted: JNK3 lysate, c-Jun phosphorylation; series mostly up to 57.1 µM. In outline:
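JNK3 came from HepG2 lysates pre-activated with IL-1beta and TNF-alpha and phosphorylated biotinylated GST-cJun (1-79) at 10 uM ATP, pH 7.6, room temperature. Compounds were titrated. AlphaScreen signal used anti-phospho-cJun (Ser73) antibody.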
A general note: Bead proximity is the source of the signal in Alpha formats.

Experiment [9] has as its target 3',5'-cyclic-AMP phosphodiesterase 4B (Homo sapiens) (UniProt Q07343). The experiment in a line: qHTS Assay for Inhibitors of PDE-IV (AID 607; active = well fitted activation curve with a large enough effect in the main read-out, with a control signal flat, not every such curve was filed as active; note: % of control where 0% means no effect). To be noted: HEK293 ACTOne CNG channel cells, membrane potential fluorescence; series mostly up to 22.9 µM. The procedure, abridged: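 HEK293 ACTOne cells with CNG channel (1000/well), endogenous PDE4; membrane potential dye, compounds up to 22.9 uM final. Fluorescence Ex 535/Em 590; RO 20-1724 (100 uM final) as reference.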
(Quantitative high-throughput screening tests each substance at several concentrations.)

Experiment [10] has as its target Dual specificity protein kinase CLK4 (Homo sapiens) (UniProt Q9HAZ1). Description: qHTS Assay for Inhibitors of CDC-like Kinase 4 (Kinase-Glo Assay) (AID 1770). Note: nearly all actives have a fitted effect of over 65% in size. Note: potency is the fitted concentration of half-maximal effect. To be noted: recombinant Clk4, Kinase-Glo ATP depletion luminescence; series mostly up to 66.7 µM. In outline: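 Recombinant human Clk4 (25 nM) phosphorylated RS repeat peptide (100 uM) with 1 uM ATP in Tris pH 7.5/MgCl2/EGTA/DTT/Triton buffer for 4.5 h at room temperature. Residual ATP was quantified by Kinase-Glo luciferase luminescence.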

Experiment [11] has the same target. Description: qHTS Assay for Inhibitors of CDC-like Kinase 4 (ADP-Glo Assay) (AID 1771). Note: nearly all actives have a fitted effect of over 70% in size. Note: potency is the fitted concentration of half-maximal effect. To be noted: recombinant CLK4, ADP-Glo luminescence; series mostly up to 80 µM. In outline: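 Kinase reaction: Clk4 at 25 nM, RS repeat peptide substrate at 100 uM, ATP at 1 uM, 1 hr, room temperature. Product ADP detected as luciferase signal via ADP-Glo.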
Experiment [12] has the same target. The experiment in a line: qHTS Assay for Inhibitors of CDC-like Kinase 4 (ADP-FP Assay) (AID 1795). Note: nearly all actives have a fitted effect of over 60% in size. Note: potency is the fitted concentration of half-maximal effect. The conditions noted are these: Transcreener ADP fluorescence polarization; series mostly up to 50 µM. In outline:
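Recombinant human Clk4 (6.25 nM) phosphorylated RS repeat peptide (100 uM) with 1 uM ATP in Tris pH 7.5/MgCl2/EGTA/DTT/Triton buffer for one hour. ADP was quantified by Transcreener competitive fluorescence polarization against an ADP calibration curve.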

Experiment [13] has as its target Ubiquitin carboxyl-terminal hydrolase 1 (Homo sapiens) (UniProt O94782). The experiment in a line: Inhibitors of USP1/UAF1: Pilot qHTS (AID 504865).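 Note: rhodamine fluorescence freed from ubiquitin-rhodamine substrate followed over time; top concentration of the series differs between compounds; % is set by controls: 0 for no effect and ±100 for the full control effect; nearly all actives have a fitted effect of over 35% in size.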 The conditions noted are these: purified USP1/UAF1, Ub-rhodamine cleavage fluorescence; series mostly up to 54.9 µM. In outline: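 USP1/UAF1 complex (1nM) preincubated with compound 15 min at room temperature, then Ub-Rho substrate (150nM final) added. Fluorescence read kinetically at 480/540 nm, 6 reads every 60 seconds. Buffer: 50mM HEPES pH 7.8, 0.5mM EDTA, 0.1 mg/ml BSA, 1mM TCEP, 0.01% Tween-20.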

Experiment [14] can be described thus: Primary qHTS for small molecule stabilizers of the endoplasmic reticulum resident proteome: Secreted ER Calcium Modulated Protein (SERCaMP) assay (AID 1508630). Note: % is set by controls: 0 for no effect and ±100 for the full control effect. To be noted: SH-SY5Y GLuc-SERCaMP (Gaussia luciferase released on ER calcium loss) secretion, thapsigargin, luminescence; series mostly up to 38.4 µM. The procedure, abridged: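 GLuc-SERCaMP-expressing SH-SY5Y cells, pretreated 16 h with compound, are challenged with thapsigargin to empty ER calcium stores; after 4 h, coelenterazine is added directly to the medium and luminescence is imaged.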

In experiment [15] the target is Cytochrome P450 3A4 (Homo sapiens) (UniProt P08684). Description: qHTS Assay for Inhibitors and Substrates of Cytochrome P450 3A4 (AID 884). Note: potency is the fitted concentration of half-maximal effect; nearly all actives have a fitted effect of over 50% in size. To be noted: recombinant CYP3A4, Luciferin-PPXE luminescence; series mostly up to 57.1 µM. The procedure, abridged: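 20 nM human CYP3A4 with 25 uM Luciferin-PPXE (at KM) in 200 mM KPO4, preincubated 10 min with compound; NADPH regeneration started a 60 min RT reaction. Luciferin detected by luminescence, normalized to 57 uM ketoconazole as full inhibition.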

The target is the same in experiment [16]. The experiment in a line: qHTS Assay for Activators of Cytochrome P450 3A4 (AID 885). Note: nearly all actives have a fitted effect of over 65% in size. To be noted: recombinant CYP3A4, Luciferin-PPXE luminescence, 60 min; series mostly up to 57.1 µM. The procedure, abridged:
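Human CYP3A4 (20 nM) with Luciferin-PPXE at 25 uM (its KM) in 200 mM KPO4; 10 min compound preincubation, then NADPH regeneration and 60 min reaction at RT. Luciferin read by luminescence; normalized to 57 uM ketoconazole full inhibition.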

The target in experiment [17] is Rap guanine nucleotide exchange factor 3 (Homo sapiens) (UniProt O95398). Description: Confirmatory qHTS for agonist of cAMP-regulated guanine nucleotide exchange factor 3 (EPAC1) (AID 1645881).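 Note: EPAC1 catalysed release of BODIPY-GDP from Rap1B seen as fluorescence loss; 100% = effect of cAMP agonist control; nearly all actives have a fitted effect of over 75% in size.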 To be noted: EPAC1 Rap1B BODIPY-GDP exchange fluorescence; series mostly up to 154 µM.

Unmarked numbers belong to inactive results. Inconclusive results are not listed. Activity calls are given as the source filed them. Unless noted, calls come from the whole dose curve; as a rule, active = well fitted curve in the direction sought with a large enough effect; inconclusive = small, poorly fitted or top-dose-only effect, or another doubt; inactive = no such curve, though single readings can be large; an effect the other way counts as inactive or inconclusive.

Cytochrome P450 3A4 (Homo sapiens), sequence (P08684 whole entry, looked up): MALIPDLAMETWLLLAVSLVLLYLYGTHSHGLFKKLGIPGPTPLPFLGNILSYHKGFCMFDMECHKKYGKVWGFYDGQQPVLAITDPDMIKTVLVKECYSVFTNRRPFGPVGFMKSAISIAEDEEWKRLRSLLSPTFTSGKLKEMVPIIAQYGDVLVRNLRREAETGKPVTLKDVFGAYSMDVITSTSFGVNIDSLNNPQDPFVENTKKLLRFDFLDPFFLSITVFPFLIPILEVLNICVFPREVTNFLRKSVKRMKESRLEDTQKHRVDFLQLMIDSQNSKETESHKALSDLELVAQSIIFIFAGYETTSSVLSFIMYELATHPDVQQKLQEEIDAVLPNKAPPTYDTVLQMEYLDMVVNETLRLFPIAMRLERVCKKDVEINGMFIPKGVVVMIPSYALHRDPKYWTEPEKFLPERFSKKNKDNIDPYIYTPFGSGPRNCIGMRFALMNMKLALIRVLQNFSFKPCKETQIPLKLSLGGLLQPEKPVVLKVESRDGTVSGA
Cytochrome P450 1A2 (Homo sapiens), sequence (P05177 whole entry, looked up): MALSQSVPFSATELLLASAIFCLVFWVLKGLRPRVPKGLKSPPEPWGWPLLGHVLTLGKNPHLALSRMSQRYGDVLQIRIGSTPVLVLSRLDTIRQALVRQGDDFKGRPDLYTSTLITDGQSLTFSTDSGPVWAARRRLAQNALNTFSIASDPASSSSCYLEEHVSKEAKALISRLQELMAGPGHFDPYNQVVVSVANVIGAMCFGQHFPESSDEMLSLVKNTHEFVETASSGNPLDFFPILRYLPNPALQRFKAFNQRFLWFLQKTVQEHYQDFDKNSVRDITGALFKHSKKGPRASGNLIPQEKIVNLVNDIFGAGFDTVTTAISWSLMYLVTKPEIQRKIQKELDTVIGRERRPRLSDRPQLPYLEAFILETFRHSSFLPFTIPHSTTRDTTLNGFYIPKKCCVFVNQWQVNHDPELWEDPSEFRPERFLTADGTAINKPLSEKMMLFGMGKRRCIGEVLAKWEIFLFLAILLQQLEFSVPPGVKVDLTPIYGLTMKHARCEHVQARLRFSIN
Lysosomal acid glucosylceramidase (Homo sapiens), sequence (P04062 whole entry, looked up): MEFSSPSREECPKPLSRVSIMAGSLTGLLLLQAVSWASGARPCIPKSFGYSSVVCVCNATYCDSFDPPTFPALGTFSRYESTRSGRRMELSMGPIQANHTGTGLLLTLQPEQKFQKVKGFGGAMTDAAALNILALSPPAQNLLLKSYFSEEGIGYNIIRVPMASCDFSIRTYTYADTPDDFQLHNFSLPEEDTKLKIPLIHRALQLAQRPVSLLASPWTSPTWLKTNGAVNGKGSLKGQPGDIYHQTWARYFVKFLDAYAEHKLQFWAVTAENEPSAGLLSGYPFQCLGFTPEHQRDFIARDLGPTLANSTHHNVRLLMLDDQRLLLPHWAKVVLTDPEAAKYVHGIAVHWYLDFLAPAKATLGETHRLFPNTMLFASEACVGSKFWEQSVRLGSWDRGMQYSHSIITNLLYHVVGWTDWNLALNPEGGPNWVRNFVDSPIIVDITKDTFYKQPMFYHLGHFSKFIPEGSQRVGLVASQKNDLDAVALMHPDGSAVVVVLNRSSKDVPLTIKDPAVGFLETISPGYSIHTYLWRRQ
3',5'-cyclic-AMP phosphodiesterase 4B (Homo sapiens), sequence (Q07343 whole entry, looked up): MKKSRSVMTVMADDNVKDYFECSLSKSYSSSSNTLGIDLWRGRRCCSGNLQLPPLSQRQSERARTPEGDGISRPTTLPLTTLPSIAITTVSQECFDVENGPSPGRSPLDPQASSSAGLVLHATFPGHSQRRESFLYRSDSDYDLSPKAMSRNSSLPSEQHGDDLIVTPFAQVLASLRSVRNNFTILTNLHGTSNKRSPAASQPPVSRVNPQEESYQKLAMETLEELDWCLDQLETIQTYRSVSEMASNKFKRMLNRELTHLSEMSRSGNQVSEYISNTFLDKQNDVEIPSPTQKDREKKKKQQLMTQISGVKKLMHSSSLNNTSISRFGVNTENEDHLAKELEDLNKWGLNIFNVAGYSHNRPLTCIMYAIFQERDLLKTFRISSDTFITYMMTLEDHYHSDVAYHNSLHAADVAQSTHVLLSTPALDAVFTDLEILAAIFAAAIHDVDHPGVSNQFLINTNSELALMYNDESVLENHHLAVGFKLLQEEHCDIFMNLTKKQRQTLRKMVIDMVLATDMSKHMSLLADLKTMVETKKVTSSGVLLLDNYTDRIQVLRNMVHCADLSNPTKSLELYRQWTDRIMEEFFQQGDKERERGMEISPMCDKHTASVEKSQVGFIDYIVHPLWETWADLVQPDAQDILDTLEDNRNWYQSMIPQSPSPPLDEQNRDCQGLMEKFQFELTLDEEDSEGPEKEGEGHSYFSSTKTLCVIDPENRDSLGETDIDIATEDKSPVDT
Dual specificity protein kinase CLK4 (Homo sapiens), sequence (Q9HAZ1 whole entry, looked up): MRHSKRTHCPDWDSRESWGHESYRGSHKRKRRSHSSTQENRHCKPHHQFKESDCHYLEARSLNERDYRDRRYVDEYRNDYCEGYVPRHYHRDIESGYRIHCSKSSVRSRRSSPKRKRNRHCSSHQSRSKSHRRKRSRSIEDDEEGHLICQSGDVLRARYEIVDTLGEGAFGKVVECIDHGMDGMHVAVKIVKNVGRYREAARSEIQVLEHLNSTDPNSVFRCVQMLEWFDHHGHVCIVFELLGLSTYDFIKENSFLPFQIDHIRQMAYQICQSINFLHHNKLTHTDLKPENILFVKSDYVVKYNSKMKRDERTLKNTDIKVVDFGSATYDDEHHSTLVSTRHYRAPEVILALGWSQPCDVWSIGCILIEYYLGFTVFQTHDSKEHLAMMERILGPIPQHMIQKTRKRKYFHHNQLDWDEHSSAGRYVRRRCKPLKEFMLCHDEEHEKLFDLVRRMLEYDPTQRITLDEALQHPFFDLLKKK
Ubiquitin carboxyl-terminal hydrolase 1 (Homo sapiens), sequence (O94782 whole entry, looked up): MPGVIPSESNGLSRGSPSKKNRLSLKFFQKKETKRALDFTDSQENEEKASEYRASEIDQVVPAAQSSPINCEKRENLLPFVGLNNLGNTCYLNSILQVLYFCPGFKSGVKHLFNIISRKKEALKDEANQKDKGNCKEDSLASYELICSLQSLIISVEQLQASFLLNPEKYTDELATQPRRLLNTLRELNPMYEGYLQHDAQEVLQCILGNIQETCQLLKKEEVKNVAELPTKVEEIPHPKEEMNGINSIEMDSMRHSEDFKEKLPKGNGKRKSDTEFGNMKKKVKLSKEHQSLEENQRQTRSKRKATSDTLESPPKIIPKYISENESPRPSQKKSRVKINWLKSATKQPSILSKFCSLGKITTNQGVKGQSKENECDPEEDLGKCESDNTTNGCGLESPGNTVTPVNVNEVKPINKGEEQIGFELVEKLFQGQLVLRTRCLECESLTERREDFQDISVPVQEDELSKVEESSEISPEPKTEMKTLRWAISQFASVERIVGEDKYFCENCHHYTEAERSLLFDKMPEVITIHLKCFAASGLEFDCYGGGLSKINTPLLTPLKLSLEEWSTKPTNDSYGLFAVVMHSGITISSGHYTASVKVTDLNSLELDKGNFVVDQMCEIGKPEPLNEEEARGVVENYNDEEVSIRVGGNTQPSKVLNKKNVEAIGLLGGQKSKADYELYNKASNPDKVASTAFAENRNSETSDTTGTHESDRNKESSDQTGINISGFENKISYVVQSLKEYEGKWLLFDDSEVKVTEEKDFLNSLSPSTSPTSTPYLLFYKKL
Glucocorticoid receptor (Homo sapiens), sequence (P04150 whole entry, looked up, the tested form may be a part): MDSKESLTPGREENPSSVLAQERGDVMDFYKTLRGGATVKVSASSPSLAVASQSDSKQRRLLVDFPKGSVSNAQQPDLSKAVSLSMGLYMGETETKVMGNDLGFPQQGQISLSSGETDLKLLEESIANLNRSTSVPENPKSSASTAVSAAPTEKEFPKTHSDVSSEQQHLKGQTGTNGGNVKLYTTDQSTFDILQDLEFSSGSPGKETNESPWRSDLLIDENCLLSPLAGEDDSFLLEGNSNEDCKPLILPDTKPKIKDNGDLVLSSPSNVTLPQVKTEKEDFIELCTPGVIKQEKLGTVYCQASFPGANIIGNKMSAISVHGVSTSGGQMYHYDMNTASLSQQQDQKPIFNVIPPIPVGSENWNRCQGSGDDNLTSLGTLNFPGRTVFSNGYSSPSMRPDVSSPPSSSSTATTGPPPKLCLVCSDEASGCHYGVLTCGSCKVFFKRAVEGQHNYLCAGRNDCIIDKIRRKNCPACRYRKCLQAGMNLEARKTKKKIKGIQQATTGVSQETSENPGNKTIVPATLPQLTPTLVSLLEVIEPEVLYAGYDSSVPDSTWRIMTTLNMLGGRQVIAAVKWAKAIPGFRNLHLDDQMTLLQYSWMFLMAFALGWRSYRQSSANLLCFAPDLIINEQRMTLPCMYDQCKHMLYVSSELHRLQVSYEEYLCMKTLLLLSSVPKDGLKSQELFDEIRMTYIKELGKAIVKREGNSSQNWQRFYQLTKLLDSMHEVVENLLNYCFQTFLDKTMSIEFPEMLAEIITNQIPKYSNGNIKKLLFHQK

`Cc1nc2cnc(N(C)C)nc2n(-c2ccccc2)c1=O`: the Potency is above 11.4 µM in experiment [1], 2 µM (active) in [3], above 46 µM in experiment [6] and above 46 µM in experiment [7]. Also, the figures for the activity change, negative = inhibition in experiment [2] and in [4] were -7.75% and 9.3%, respectively. The activity, negative = inhibition in [5] was -16.5%. The Potency entry in [8], in experiment [9], in experiment [10], in experiment [11], in experiment [12] and in experiment [13] was “inactive” each time. In addition, in experiment [14], the result was inactive.
For `COc1ccc(CNc2ccnc(-c3ccc(C(=O)N(C)C)cc3)n2)c(OC)c1`, the Potency was above 11.4 µM in experiment [1]; 12.6 µM (active) in [3]; above 46 µM in [6]; above 46 µM in experiment [7]; 3.98 µM (active) in experiment [15]. Besides, the activity change, negative = inhibition is -20% in [2] and -8.82% in experiment [4]. Also, the activity, negative = inhibition in experiment [5] was -4.52%. Further, the Potency result in experiment [8], in [9], in experiment [10], in experiment [11], in experiment [12] and in experiment [13] was “inactive” throughout. Also, in experiment [14], the outcome was inactive.
On to `COc1ccccc1CNc1nc(-c2cccnc2)nc2ccccc12`, for which the Potency in experiment [1] is above 11.4 µM; in [3] it was 1 µM (active); in experiment [7], above 46 µM; in experiment [10] it was 12.6 µM (active); in experiment [11], 10 µM (active); in experiment [12], 4.47 µM (active). For the same compound, the activity change, negative = inhibition in [2] was -17.9%; in experiment [4], -5.69%. In experiment [5], the activity, negative = inhibition is -25.3%. Further, the Potency result in [8], in [16], in experiment [13] and in experiment [17] was “inactive” each time. Besides, the result in experiment [14] was inactive.
Take `Clc1ccccc1-c1cc(NCCN2CCOCC2)ncn1`: the Potency is above 11.4 µM in experiment [1], 31.6 µM (active) in [3], above 46 µM in experiment [6] and above 46 µM in experiment [7]. For the same compound, the activity change, negative = inhibition is 1.17% in experiment [2] and -9.62% in [4]. For the same compound, in experiment [5], the activity, negative = inhibition was 2.93%. The Potency entry in [8], in [9], in experiment [10], in experiment [11], in experiment [12] and in [13] was “inactive” in each case. In experiment [14], the outcome was inactive.
For `COc1cccc(Cn2c(=O)c(-c3ccc(Cl)cc3)nc3cnc(N4CCNCC4)nc32)c1`, the Potency in [1] was above 11.4 µM; in experiment [6], above 9.22 µM; in [7], above 46 µM. The Potency entry in experiment [9], in experiment [16], in experiment [10], in experiment [12], in experiment [13] and in [17] was “inactive” each time. For the same compound, the outcome in experiment [14] was inactive.
In the case of `COc1ccc(Nc2ncc3nc(-c4cccs4)c(=O)n(Cc4cccc(OC)c4)c3n2)cc1`, the Potency in [1] was above 11.4 µM; in experiment [6], above 9.22 µM; in experiment [7], above 46 µM. The activity change, negative = inhibition is -12.3% in [2] and -11.6% in [4]. Besides, the Potency entry in [3], in [8], in experiment [9], in experiment [10], in experiment [11] and in experiment [12] was “inactive” each time. For the same compound, the Potency result in experiment [13] was “inactive”. Besides, the activity, negative = inhibition in experiment [5] is -8.74%. Moreover, the result in experiment [14] was inactive.
For `CN(C)C(=O)c1ccc(-c2nccc(Nc3ccc(F)cc3)n2)cc1`, the Potency is above 11.4 µM in [1], 6.31 µM (active) in experiment [3], above 46 µM in experiment [6] and above 46 µM in experiment [7]. Also, the activity change, negative = inhibition is -14.3% in experiment [2] and -12.1% in experiment [4]. The activity, negative = inhibition in [5] is -4.15%. The Potency result in experiment [8], in experiment [9], in experiment [10], in experiment [11], in [12] and in experiment [13] was “inactive” in each case. Besides, the result in [14] was inactive.
